From the supplement of paper PMC11417369
Whole data set: some 25,000 sequences, median “ln(normalized median fluorescence intensity)” near 7.1, cut for the highest 2% near 10. Many of the other results were omitted from the sample, so the highest values are more common in it than they were.

Tested on: PfSIP2 AP2 domain 1 (GST-tagged)
Assay: gcPBM binding intensity (ln(normalized median fluorescence intensity)); higher = stronger DNA binding
Procedure, shortened: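 Using an Agilent 4 × 180k array, primer-extended double-stranded 36-bp intergenic genomic probes and negative controls were exposed for 1 h to GST-fused P. falciparum DNA-binding domains expressed in E. coli. Binding was carried out in 1× PBS with 1% milk, 0.2 mg/ml BSA, 0.5% salmon testes DNA and 0.03% Triton X-100, and protein was detected with Alexa488 anti-GST antibody and a 488 nm scan. Binding intensity is the highest Masliner-normalised natural-log median intensity across replicate spots of either probe orientation.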

Sequence	gcPBM binding intensity (ln)
GTCTATATATTTTAGGTGCAACGTAAATGTAAAAAT	10.7
TTATTAAATTCATAAGTGCATTTATGATTAATTTTT [GTGCAC_site9749]	9.08
TTTAAAAAATAATATTGTACTATTCTCCCAATTTCT [XGTACX_site7079]	6.57
ATCATATGTATGGTGGTGCATTATGCATGAATTTTA [GTGCAC_site9798]	10.2
TTTATAAAATATCTTTCACACATTACTATGTATTAT [CACACA_site5148]	6.83
AATTCATTTTACCCATGTACACAATTATATTTTATA [XGTACX_site4127]	7.23
TCCTTATTTATATAATGTACTTTTTTTTTTCATTTT [XGTACX_site4275]	6.92
TACACATTATGTATCATACACACAAATAAATATATA [CACACA_site608]	7.1
ATGTAGAAGTAATGCACACATATGTATTTATATATA [CACACA_site5391]	7.26
TATGTACACCCATATACACACCTCTATAATATATAT [CACACA_site4563]	7.29
TATAATTTATTAAGGGGTACATATATTTCATGATAA [XGTACX_site5141]	7.19
AGAATATCAAAATAAAGTACATTTATTATATATATG [XGTACX_site7100]	7.15
TTACGAATTACATATTGTACATATGCACAATTTTAA [XGTACX_site6802]	7.4
ATATTTTATAATTTTACACACCATATAAAATAATTC [CACACA_site2797]	7.16
ATTTAAAAAAGAAAGGTGCATTTCAATAATGTAAAA [GTGCAC_site9585]	11
TTATAAAAGACAAAAGTGCATATATACATATGTATA	8.27
TATATAATACGAATTTGTACATATTAAATAAATTAT [XGTACX_site93]	6.84
ATATCGGGTGCATTAACACACATTTATTTGAATAAA [CACACA_site2350]	11.7
TAAAATAATATTTATGTGCACATATAATTATTAATT	8.71
TGAAGGTCAGTTCACAGTACCCAGTAACTCTACGGA [XGTACX_site2554]	6.62
AGGAGGATATTACACAGTACCCAGGAAATCTACGGA [XGTACX_site4878]	6.82
AAATAATATATTCTATATAATAAATTATAAATATAA [GTGCAC_negctrl_site558]	6.58
ACAATAAAGAACAGTATGCACTTTTATGCATGCGTA	8.94
AGAATTAAAATAAAGGTGCATTTTTTTGTTTCATGT	11

Sequence	gcPBM binding intensity (ln)
CACCCATAAATATACACACGCACAACACAAAATAAA [CACACA_site2903]	7.52
TATTTTATCATTTGCACACGCACACCGACATAAAAA [CACACA_site4348]	7.71
ATAAAATATATATGCACACACATATATATTTCATAC [CACACA_site3547]	7.24
TATTTGATAAATTATACACACACAATATATATAAAA [CACACA_site8625]	6.94
CATATAAGACAAAAGGTGCAATTTTAATGCTTTTAT [GTGCAC_site9432]	9.98
TGATGATATAAAAACACACACATATAACATAATACT [CACACA_site6687]	7.04
TTAACAAAACATAAGGTGCTTAAAATTTTATATCAC [GTGCAC_site9839]	7.96
GTGTAATATGAAATGTGTACACACGCACACACAAAA [XGTACX_site6180]	7.6
TTTTTCTCTTTAAGGTGTACAATAATACAGTAACCA [XGTACX_site300]	7.44
TTCATTAAAATTATTACACACAGTTCTTCAACCAAA [CACACA_site3504]	6.84
TATACGTAATAATATGCACACAAATAAACTTTATAA [CACACA_site9166]	8.88
CATACAATAAATATGGTGCATTTTATGTAACCGTTT [GTGCAC_site9420]	10.4
ATACTATTTAAATGGGTGCTAAAAATAACAAAAATT	8.88
CGCACCCACAGACACACACACACATATATATATATA [CACACA_site2202]	9.47
ACATTAAAAAATTGTTTGCACTATATAAAATATTAA [GTGCAC_site9728]	8.2
ACACATAATATAAAGGTGCTATATTGTATTCATTTT [GTGCAC_site9457]	8.36
TTTTTTTTTTTTGAGGTGCATATATCAGATCAATAT	10.6
AGGATATAAAGTTGTGCATGTCAAGTGCACCGTATT [TGCATGCA_site451]	12.2
AATTTGGTGTGTGTAAAAGTATGTGTCTATATTTAT [GTGCAC_negctrl_site166]	7.11
ATTCTTTTTTTTTGGAAATGTATTTTTATGTTTTGT [TGCATGCA_negctrl_site426]	6.73
AATATATTGCACCATTGGACCTGAATAATTCTTCCA [CACACA_negctrl_site1071]	10.6
AAAAAAAAAAAAAGTGCACACATAAAAATATGATCT [CACACA_site8090]	11.2
ATTTTTTTTTTTTTATGTACATATTAAAAAAAATAT [XGTACX_site1829]	7.01
TGTAATATGAAATGTGTACACACGCACCCACAAAAA [CACACA_site8948]	10.9

Sequence	gcPBM binding intensity (ln)
AAAAATAAATATACATGTACATAATAATAATATATA [XGTACX_site8359]	6.97
TATAAACCCACCTACACACACAACGTAAATGCATTG [CACACA_site2238]	7.01
CATTAACATTTTATTACACACAATAATTTATAAGTA [CACACA_site4083]	7.06
TATAAAAGTGGACACACACACATATATATATATATA [CACACA_site4673]	9.47
GTTAGGATAGATTAGACATGCACATAAATGCACTTC [TGCATGCA_site561]	11
TTATCAATAAAATGCACACACTGTAATATTATTAAA [CACACA_site6055]	7.18
CTATTTAAAATTTGAACACACATTATTTATTTTAAA [CACACA_site3114]	6.9
ATTTTTTTTTTTTTTTTGGGGGGGTATACTTTTAAA [CACACA_negctrl_site1020]	10.7
TATATATATATAATATGTACATATAATCAACATTTT [XGTACX_site3915]	8.68
TATTTATATGTATATACATGCACATATATATGAAAC [TGCATGCA_site1005]	7.7
TTTGAGTGCACATACACACAGACATACATTTAAATA [CACACA_site3403]	11.9
TTTTATCATCTTTTTACATTATGTATAAATATTTTC [CACACA_negctrl_site206]	6.99
ATGGTTATATTTGAAGTGCAAAAAAAAATATATGTA	8.55
AGGTCTGTTTTATATTGTACATAAAAAGTGCACATG [XGTACX_site4529]	11.4
AATAATAAAAAAAGTGCACACACATAATATATATAT [CACACA_site9100]	10.6
AATAAAAATAATATAGTGCATAATATAAGGAAAAAA	9.36
AAAAAAAATTATGAAGTGCATTAGTGAATTTGATTG	9.16
CTTTCTATATAAAATCGTACATATATAATATTATAT [XGTACX_site5807]	7.3
GTATGTAATATTTTAGTGCAAAAAAAAAAAAAAAAA [GTGCAC_site9790]	8.3
TAAATTATAACGTGCACACATATTTAAAATGAAATG [CACACA_site2820]	10.3
TCTTATGAATATCCCCGTACACATATATTTCTTATA [XGTACX_site6877]	7.22
TAAAAATAATATTAATGTACATTACATATTAATATA [XGTACX_site1019]	6.83
ATATGGATTATACATACATGCATACATACATACATA [TGCATGCA_site475]	7.1
TATTTATTTTTTTTTGTGCACTTAATATAATCTTAC	10.4

Sequence	gcPBM binding intensity (ln)
AAAAAAAGAATGTGAACACACACATTGAATATAATT [CACACA_site8341]	6.79
TTTAATTTATATTTTGTGCACATCTTATTATATATA [GTGCAC_site9630]	9.58
ATATATGACTAATAAAGTACATACTTCATATAATTA [XGTACX_site6699]	7.06
ATATATTTAAAAAAATGTACAAATCATAAATGCAAG [XGTACX_site4230]	7.07
TTATGGTGCATGAAATCACACATTGATATATATGCT [CACACA_site5352]	11.3
CATTATGTCATAAATGCACACATATATATATACATA [CACACA_site8454]	7.38
AAAACATAAATACATACACACATAATATATATTAAT [CACACA_site109]	7.06
TAGATTATTATACTAGTGCAAATTATTTAAGAAAAA	8.09
TTTTTTTTTTTTTGGTGTACCATAGGTAAAATGATT [XGTACX_site8020]	7.2
ATATTTTTATTTTCTTTACACACCACATAATTTTTT [CACACA_site4060]	7.09
TACAGATACGGACACACACACACACCCAGACAAAAA [CACACA_site4432]	7.54
AAAAAAAAAAAAGATACACACAAAAATGGATATATA [CACACA_site7069]	6.77
TCCTTATATTTGCACACACACACAAGAAAATGAAAA [CACACA_site6613]	8.3
TTTATATACACACAGAAGAACAGAAATATTATATAT [TGCATGCA_negctrl_site483]	7.2
TTTATATATTATTAATGTACAAAATTTTTATTGCAT [XGTACX_site3329]	6.96
TTTTTTGTTACAACAGTGCAAAAAAACCTTAATGTT	7.84
AATTTTTTTTTTTTTTTTTCTTTTGTAATAAACCAT [XGTACX_negctrl_site334]	6.92
AATAATAATAGAAACACACACACATTTTTAAGAATA [CACACA_site6692]	6.74
TTTATAAAGGGAAAGGTGCAAAAGGTGAAAGTTTTA	10.8
TCTGTATATTTCGCGCGTACGAACAAATTGATAATT [XGTACX_site7965]	7.11
ATTATATAACAAAATAGTACATATATTTATTACATC [XGTACX_site336]	6.99
